Reference: PubChem BioAssay
Calls of active or inactive are those of the source.

Assays:
[1] = E. coli DRC41 culture turbidity changes, primary screen, E. coli filamentation inducer project, strain DRC41, OD650, 48 h (AID 1152);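 also: E. coli MC1000 strain DRC41 lacking acrAB efflux pump and sulA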; settings: E. coli DRC41 (acrAB sulA), higher = more signal, called active from +8 up or from −8 down
[2] = small-molecule binders of probe aLefty1, primary screen, biochemical, small-molecule microarray, 635/667 nm fluorescence (AID 1153); settings: higher = more signal;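 also: score merges spot fluorescence with signal-to-noise ratio from the scanned slide images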
[3] = PSAC antagonists in infected red cells, primary screen, cell-based, P. falciparum Indochina, OD700, 1 h (AID 1154); settings: P. falciparum Indochina infected RBC osmotic lysis, higher = more signal, called active from +8 up or from −8 down
[4] = PSAC antagonists in infected red cells, primary screen, cell-based, P. falciparum Indochina, OD700, 2 h (AID 1155);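 also: lysis reports solute entry through the parasite surface anion channel PSAC; channel blockers reduce lysis of infected cells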; settings: P. falciparum Indochina infected erythrocytes, osmotic lysis OD700; higher = more signal, called active from +8 up or from −8 down
[5] = osmotic lysis modulators in infected erythrocytes, primary screen, PSAC antagonist project, cell-based, P. falciparum Indochina, OD700, 3 h (AID 1156); settings: higher = more signal, called active from +8 up or from −8 down
[6] = PSAC antagonists in infected red cells, primary screen, cell-based, P. falciparum Indochina, OD700, 18 h (AID 1157); settings: P. falciparum Indochina infected erythrocytes, osmotic lysis OD700, 18 h; higher = more signal, called active from +8 up or from −8 down
[7] = modulators of S6 phosphorylation in cells, primary screen, cell-based, A549, cytoblot, luminescence, serum-stimulated (AID 1158); settings: A549 phospho-S6 cytoblot, 5 h, higher = more signal;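 also: serum-stimulated A549 lung adenocarcinoma cells; signal is phosphorylated S6 detected by cytoblot immunostaining with HRP secondary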
[8] = molecular target: NADPH oxidase 2 (Homo sapiens) (UniProt P04839); experiment: NOX2-dependent H2O2 signal modulators, primary screen, NOX inhibitor project, cell-based, HEK293-NOX2, PMA-stimulated, Amplex Red fluorescence (AID 1159); settings: 45 min, higher = more signal, called active from +8 up or from −8 down; also: test concentration not given here
[9] = molecular target: NADPH oxidase 4 (Homo sapiens) (UniProt Q9NPH5); experiment: NOX4-dependent H2O2 signal modulators, primary screen, NOX inhibitor project, cell-based, HEK293-NOX4, tetracycline-induced, Amplex Red fluorescence (AID 1160); settings: 45 min, higher = more signal, called active from +8 up or from −8 down
[10] = molecular target: NADPH oxidase 5 (Homo sapiens) (UniProt Q96PH1); experiment: NOX5-dependent H2O2 signal modulators, primary screen, NOX inhibitor project, cell-based, HEK293-NOX5, Amplex Red fluorescence (AID 1161); settings: HEK293-NOX5, ionomycin, 45 min, higher = more signal
[11] = A549 cell viability effects, profiling panel, calcein-AM fluorescence, 48 h, basal (AID 1162); settings: higher = more signal; also: test concentration not given here
[12] = adipocyte viability effects, profiling panel, cell-based, 3T3-L1 adipocytes, calcein-AM fluorescence, 48 h, basal (AID 1163); settings: 3T3-L1 adipocytes viability, higher = more signal; also: test concentration not given here
[13] = HepG2 cell viability effects, profiling panel, calcein-AM fluorescence, 48 h, basal (AID 1164); settings: higher = more signal; also: test concentration not given here
[14] = MM1S cell viability effects, profiling panel, calcein-AM fluorescence, 48 h, basal (AID 1165); settings: higher = more signal;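 also: viability of MM1S multiple myeloma cells under basal unstimulated conditions; test concentration not given here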
[15] = basal RPMI8226 viability, no added stimulus, profiling panel, cell-based, calcein-AM fluorescence, 48 h, PK04 Diversity Set (AID 1166); settings: RPMI8226 myeloma viability, higher = more signal;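 also: cells grown under basal conditions without added stimulus; test concentration not given here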
[16] = basal HepG2 mitochondrial membrane potential changes, profiling panel, cell-based, JC-1 fluorescence, 24 h, 100 nL compound (AID 1167); settings: higher = more signal; also: test concentration not given here
[17] = basal 3T3-L1 adipocyte mitochondrial potential changes, profiling panel, cell-based, JC-1 fluorescence, 3T3-L1 adipocytes, 24 h, 100 nL compound (AID 1168); settings: JC-1 mitochondrial fluorescence, higher = more signal, called active from +8 up or from −8 down; also: test concentration not given here
[18] = basal RPMI8226 mitochondrial membrane potential changes, profiling panel, cell-based, JC-1 fluorescence, 24 h, 100 nL compound (AID 1169); settings: RPMI8226 myeloma, JC-1 mitochondrial potential fluorescence, higher = more signal; also: test concentration not given here
[19] = basal MM1S mitochondrial membrane potential changes, profiling panel, cell-based, JC-1 fluorescence, 24 h, 100 nL compound (AID 1170); settings: higher = more signal; also: test concentration not given here
[20] = A549 lung cancer cell viability effects, profiling panel, resazurin fluorescence, 24 h, PK04 Diversity Set (AID 1171); settings: higher = more signal, called active from +8 up or from −8 down; also: test concentration not given here

NADPH oxidase 4 (Homo sapiens), sequence (Q9NPH5 whole entry, looked up): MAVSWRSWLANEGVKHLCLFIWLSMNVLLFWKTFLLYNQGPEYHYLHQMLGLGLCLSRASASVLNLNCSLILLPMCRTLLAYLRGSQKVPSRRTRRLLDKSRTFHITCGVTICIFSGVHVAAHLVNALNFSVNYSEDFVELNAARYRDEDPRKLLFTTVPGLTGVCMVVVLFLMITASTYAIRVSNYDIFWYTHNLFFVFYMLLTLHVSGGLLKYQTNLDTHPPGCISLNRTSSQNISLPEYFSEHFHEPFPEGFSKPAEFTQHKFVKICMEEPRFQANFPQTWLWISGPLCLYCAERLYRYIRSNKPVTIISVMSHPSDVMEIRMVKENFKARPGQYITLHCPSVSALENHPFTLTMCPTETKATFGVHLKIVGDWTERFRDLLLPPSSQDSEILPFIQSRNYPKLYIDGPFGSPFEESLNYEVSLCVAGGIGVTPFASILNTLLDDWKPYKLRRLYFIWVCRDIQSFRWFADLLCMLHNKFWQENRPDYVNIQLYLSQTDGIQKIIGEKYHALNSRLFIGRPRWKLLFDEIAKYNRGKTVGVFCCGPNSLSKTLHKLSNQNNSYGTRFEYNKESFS
NADPH oxidase 2 (Homo sapiens), sequence (P04839 whole entry, looked up): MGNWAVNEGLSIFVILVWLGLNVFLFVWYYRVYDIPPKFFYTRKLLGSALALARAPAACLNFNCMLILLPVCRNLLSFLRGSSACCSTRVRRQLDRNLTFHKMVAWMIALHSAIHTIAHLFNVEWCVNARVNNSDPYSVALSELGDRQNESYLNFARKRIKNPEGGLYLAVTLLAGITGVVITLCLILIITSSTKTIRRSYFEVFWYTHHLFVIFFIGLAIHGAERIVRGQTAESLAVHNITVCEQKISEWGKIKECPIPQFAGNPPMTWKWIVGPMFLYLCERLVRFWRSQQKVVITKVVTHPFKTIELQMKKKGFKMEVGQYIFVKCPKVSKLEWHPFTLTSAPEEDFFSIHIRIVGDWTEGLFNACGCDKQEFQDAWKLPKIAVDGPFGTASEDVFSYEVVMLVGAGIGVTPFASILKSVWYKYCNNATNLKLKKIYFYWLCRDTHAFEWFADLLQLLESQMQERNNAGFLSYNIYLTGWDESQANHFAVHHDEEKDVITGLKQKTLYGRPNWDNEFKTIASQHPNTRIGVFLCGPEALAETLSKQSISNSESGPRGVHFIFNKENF
NADPH oxidase 5 (Homo sapiens), sequence (Q96PH1 whole entry, looked up): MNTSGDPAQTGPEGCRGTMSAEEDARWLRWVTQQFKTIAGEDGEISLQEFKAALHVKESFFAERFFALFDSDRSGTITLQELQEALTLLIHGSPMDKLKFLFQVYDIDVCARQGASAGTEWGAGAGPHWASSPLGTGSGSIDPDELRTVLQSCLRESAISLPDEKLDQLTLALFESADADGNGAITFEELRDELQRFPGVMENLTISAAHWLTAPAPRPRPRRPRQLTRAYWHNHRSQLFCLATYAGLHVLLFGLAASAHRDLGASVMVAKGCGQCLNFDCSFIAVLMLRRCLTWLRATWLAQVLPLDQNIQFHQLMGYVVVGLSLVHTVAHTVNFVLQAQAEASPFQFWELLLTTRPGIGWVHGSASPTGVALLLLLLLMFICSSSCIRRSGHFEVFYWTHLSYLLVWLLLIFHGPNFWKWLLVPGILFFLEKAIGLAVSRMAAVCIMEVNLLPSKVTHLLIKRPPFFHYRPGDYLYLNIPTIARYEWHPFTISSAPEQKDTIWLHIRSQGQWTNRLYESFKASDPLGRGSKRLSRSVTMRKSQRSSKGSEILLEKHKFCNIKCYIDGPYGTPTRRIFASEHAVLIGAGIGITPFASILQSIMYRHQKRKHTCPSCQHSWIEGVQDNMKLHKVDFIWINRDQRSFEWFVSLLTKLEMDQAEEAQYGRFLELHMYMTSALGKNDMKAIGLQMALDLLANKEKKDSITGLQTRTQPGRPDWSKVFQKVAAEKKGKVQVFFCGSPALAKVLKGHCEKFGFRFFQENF

SMILES | z-score [1] | composite z-score [2] | z-score [3] | z-score [4] | z-score [5] | z-score [6] | z-score [7] | z-score [8] | z-score [9] | z-score [10] | z-score [11] | z-score [12] | z-score [13] | z-score [14] | z-score [15] | z-score [16] | z-score [17] | z-score [18] | z-score [19] | z-score [20]
COCCCN1C(=O)[C@@]2(Cc3ccccc31)c1ccccc1C(=O)N(Cc1ccccc1C(F)(F)F)[C@H]2c1ccc(CO)cc1 | -0.125 (inactive) | -0.208 | 0.512 (inactive) | 0.635 (inactive) | -0.101 (inactive) | 0.427 (inactive) | 0.0136 | -0.767 (inactive) | -0.607 (inactive) | 0.77 | -0.84 | -1.15 | -0.539 | -0.155 | -0.259 | -0.451 | 0.801 (inactive) | 0.799 | 0.148 | -0.356 (inactive)
NCCCCCNC(=O)[C@@H]1C[C@@H]2C(=O)NCC(=O)N2[C@@H]1c1ccc(O)cc1 | -0.142 (inactive) | -0.0984 | 0.539 (inactive) | 0.115 (inactive) | -0.563 (inactive) | -0.0673 (inactive) | -0.47 | -0.354 (inactive) | -0.0757 (inactive) | 0.564 | 0.685 | -0.366 | 0.678 | 0.545 | 0.895 | 1.32 | 0.114 (inactive) | -0.0558 | -0.408 | 0.508 (inactive)
CC(C)C[C@@H]1NC(=O)[C@H]2C[C@@H](C(=O)NCCCCCCN)[C@@H](c3ccc(O)cc3)N2C1=O | -0.63 (inactive) | 0.51 | 1.9 (inactive) | 0.0643 (inactive) | -0.265 (inactive) | 0.3 (inactive) | -0.648 | 1.21 (inactive) | 1.05 (inactive) | 0.315 | -0.145 | 0.106 | -0.766 | -0.495 | -0.953 | 0.414 | -0.217 (inactive) | -0.279 | 0.861 | -0.939 (inactive)
O=C1OCC=C[C@H]2OC34C=CCN(CCN5CCOCC5)C(=O)[C@H]3N(CCCO)C(=O)[C@@H]4[C@@H]12 (stereo not given in full) | 0.109 (inactive) | -0.147 | 0.64 (inactive) | -0.385 (inactive) | 1.27 (inactive) | -1.19 (inactive) | 1.08 | 0.812 (inactive) | -1.16 (inactive) | 0.375 | 0.74 | 1.38 | 0.811 | 1.11 | -1.16 | -0.326 | 0.584 (inactive) | 0.676 | 0.57 | -1.38 (inactive)
